This note sets out measurements from PubChem BioAssay (NCATS).

A short description of test [1]: qHTS drug screen for cell cycle checkpoint inhibitors in PARPi-resistant BRCA-mutant ovarian cancer cell lines. (AID 1963452; calls by dose curve; also: potency is read from the fitted curve at half-maximal effect). The note with it: PEO1/OlaR viability, CellTiter-Glo luminescence, 96 h; for Z-AUC: stronger effect = lower value. The procedure, abridged:
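PEO1, PEO4 and PEO1/OlaR ovarian cancer cells, 600 per well, exposed 96 h at 37C to a dilution series. Viability read by CellTiter-Glo luminescence, normalized to DMSO and empty wells; activity summarized as Z-AUC.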
Background: Quantitative high-throughput screening tests each substance at several concentrations.

Test [2] concerns the target Cytochrome P450 2D6 (Homo sapiens) (UniProt P10635). Briefly: qHTS for inhibitors of CYP2D6 against the NCATS DSHEA and TCM libraries (AID 1919972). Also: % is scaled to controls: 0 for no effect and ±100 for the full control effect. Conditions: CYP2D6 enzymatic inhibition, luminescence qHTS; series mostly up to 34.1 µM. The method in brief:
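Luminescent P450-Glo read-out of CYP2D6 turnover of a luciferin substrate after NADPH-driven reaction of 30-45 min at room temperature. Compounds were first preincubated 15 min with enzyme at titrated concentrations; quinidine was the intraplate control.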

Test [3] can be described thus: KB-3-1 P-gp reporter qHTS against the NCATS DSHEA and TCM libraries (AID 1919975). Also: 0% is about no effect. Conditions: KB-3-1 parental cells, CellTiter-Glo luminescence viability, 72 h; series mostly up to 26.1 µM. The procedure, abridged:
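CellTiter-Glo luminescence viability readout; KB-3-1 parental cells, 500/well, attached ~4 h, then compound for ~72 h, 37C, 5% CO2. Bortezomib intraplate control.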

Test [4] is described as follows: qHTS Counterscreen for compound interference against the NCATS DSHEA and TCM libraries (AID 1919978).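 Also: compounds preincubated with 1 µM D-luciferin or buffer before detection reagent; % of control where 0% means no effect.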 The note with it: firefly luciferase detection reagent interference, luminescence. The method in brief: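 Luminescence counterscreen for detection-kit interference: compounds at 19.5 nM–39.8 uM final, 15 min RT with 1 uM D-luciferin or buffer only; detection reagent added, 30 min RT, then read.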

A short description of test [5]: Dual reporter qHTS for agonist of Pregnane X Receptor (hPXR) against the NCATS DSHEA and TCM libraries: Fluorescence readout (AID 1920058). Also: potency is read from the fitted curve at half-maximal effect. The note with it: PXR dual reporter cells; series mostly up to 40 µM. The method in brief:
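HepG2 hPXR-Luc, 2000 cells/well, 5 h attach; cpds ~24 h, 37 °C/5% CO2; CellTiter-Fluor 1 h; fluor. Ex/Em 405/540 nm = viability.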

Test [6] concerns the target Nuclear receptor subfamily 1 group I member 2 (Homo sapiens) (UniProt O75469). Put plainly: Dual reporter qHTS for agonist of Pregnane X Receptor (hPXR) against the NCATS DSHEA and TCM libraries: Luminescence readout (AID 1920059). Also: potency is read from the fitted curve at half-maximal effect. The note with it: hPXR dual reporter cells, luciferase luminescence agonist; series mostly up to 40 µM. The procedure, abridged: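 hPXR-Luc HepG2 cells, 2000/well in 5% charcoal-stripped FBS medium, attached 5 h, then exposed 24 h at 37C to compounds. Viability by CellTiter-Fluor, then luciferase luminescence with ONE-Glo.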

The target is the same in test [7]. Put plainly: Dual reporter qHTS for antagonist of Pregnane X Receptor (hPXR) against the NCATS DSHEA and TCM libraries: Luminescence Readout (AID 1920060). Also: 0% is about no effect. The note with it: hPXR dual reporter cells, luciferase luminescence, antagonist mode; series mostly up to 40 µM. The procedure, abridged: (§1)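 In antagonist mode, 2 uM rifampicin was added to hPXR-Luc HepG2 cells alongside test substances, incubated 24 h at 37 C; luminescence gave reporter activity, and CellTiter-Fluor fluorescence (405/540 nm) gave viability.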

The nature of test [8]: Dual reporter qHTS for antagonist of Pregnane X Receptor (hPXR) against the NCATS DSHEA and TCM libraries: Fluorescence Readout (AID 1920061). Also: 0% is about no effect. The note with it: PXR dual reporter cells, antagonist mode; series mostly up to 40 µM. The procedure, abridged:
as §1

A short description of test [9]: qHTS for identification of novel therapeutic agents for treatment of microphthalmiaassociated transcription factor (MiT) renal cell carcinoma (RCC) (AID 1963991). The note with it: CellTiter-Glo, 48 h, stronger effect = lower value. The method in brief: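 Curves over 11 concentrations were fitted to CellTiter-Glo luminescence, scaled between empty wells (0%) and DMSO (100%) viability. Cells were UOK109, UOK124 and UOK145 TFE3-fusion RCC lines at 500/well, exposed 48 hours at 37 C.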

The target in test [10] is Cytochrome P450 2C9 (Homo sapiens) (UniProt P11712). Briefly: qHTS for inhibitors of CYP2C9 against the NCATS DSHEA and TCM libraries (AID 1919973).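 Also: luminogenic pro-luciferin CYP2C9 substrate turned into luciferin with NADPH regeneration; % is scaled to controls: 0 for no effect and ±100 for the full control effect.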 The note with it: recombinant CYP2C9 enzyme activity, luminescence; series mostly up to 34.1 µM. The method in brief:
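Read-out is luminescence after P450-Glo detection (30 min, RT). Before that: 15 min compound–enzyme preincubation, then 30-45 min reaction with 1x NADPH regeneration solution, substrate concentration isoform-specific.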

The nature of test [11]: qHTS profiling for inhibitors of Plasmodium falciparum proliferation (AID 504749).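 Also: 0% = DMSO vehicle and full inhibition = artemisinin control; nearly all actives have a fitted effect of over 60% in size.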 Conditions: P. falciparum in erythrocytes, SYBR Green DNA, 72 h, at 28.7 µM (top of the series). The procedure, abridged: (§2)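 P. falciparum-infected erythrocytes (0.3% parasitemia, 2.5% hematocrit) incubated with compound 72 h at 37 C, 5% CO2. Parasite DNA detected by SYBR Green after lysis, overnight at room temperature; normalised to 0.29 uM artemisinin and DMSO.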

The next test deals with 3D7. The description is as above. Conditions: P. falciparum in erythrocytes, SYBR Green DNA, 72 h; series mostly up to 28.7 µM. The method in brief: as §2
In the next test the test system is AA1029. The test is described as above. Conditions: P. falciparum in erythrocytes, SYBR Green DNA, 72 h; series mostly up to 28.7 µM. The procedure, abridged:
as §2

A further test concerns AS120. The test is described as above. Conditions: P. falciparum in erythrocytes, SYBR Green DNA, 72 h; series mostly up to 28.7 µM. The procedure, abridged:
as §2

The next test relates to ATS189. The test is described as above. The note with it: P. falciparum in erythrocytes, SYBR Green DNA, 72 h; series mostly up to 28.7 µM. The procedure, abridged: as §2
The subject of the next test is ATS95. The description is as above. Conditions: P. falciparum in erythrocytes, SYBR Green DNA, 72 h; series mostly up to 28.7 µM. The procedure, abridged:
as §2

Another test concerns C2A. Described as above. Conditions: P. falciparum in erythrocytes, SYBR Green DNA, 72 h; series mostly up to 28.7 µM. The method in brief:
as §2

Setting [12] is: measured here: PEO1 parental Z-AUC.
Where [13] appears, read: TFE3-RCC UOK109 viability, measured here: UOK109 Z-AUC.
[14] abbreviates: TFE3-RCC viability, measured here: UOK124 Z-AUC.
The mark [15] stands for this setting: TFE3-RCC viability, measured here: UOK145 Z-AUC.

SMILES strings stand for the structures. Results filed as inconclusive are left out. Calls of active or inactive are those of the source. Unless noted, calls follow the shape of the dose curve; as a rule, active = well fitted curve in the direction sought with a large enough effect; inconclusive = small, poorly fitted or top-dose-only effect, or another doubt; inactive = no such curve, though single readings can be large; an effect the other way counts as inactive or inconclusive.

Sequence of Nuclear receptor subfamily 1 group I member 2 (Homo sapiens) (O75469 whole entry, looked up): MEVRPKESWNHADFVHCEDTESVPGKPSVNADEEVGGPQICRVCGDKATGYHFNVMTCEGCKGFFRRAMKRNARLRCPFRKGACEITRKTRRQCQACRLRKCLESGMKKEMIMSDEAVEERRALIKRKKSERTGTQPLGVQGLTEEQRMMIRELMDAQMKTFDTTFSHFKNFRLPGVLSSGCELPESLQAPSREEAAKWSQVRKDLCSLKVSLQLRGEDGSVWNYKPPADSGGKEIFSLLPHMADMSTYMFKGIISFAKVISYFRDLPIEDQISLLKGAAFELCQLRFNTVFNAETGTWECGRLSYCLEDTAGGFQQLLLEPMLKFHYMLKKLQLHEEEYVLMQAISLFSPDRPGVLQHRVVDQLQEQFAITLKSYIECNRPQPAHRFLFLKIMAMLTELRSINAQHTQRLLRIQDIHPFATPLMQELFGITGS
Sequence of Cytochrome P450 2C9 (Homo sapiens) (P11712 whole entry, looked up, canonical isoform): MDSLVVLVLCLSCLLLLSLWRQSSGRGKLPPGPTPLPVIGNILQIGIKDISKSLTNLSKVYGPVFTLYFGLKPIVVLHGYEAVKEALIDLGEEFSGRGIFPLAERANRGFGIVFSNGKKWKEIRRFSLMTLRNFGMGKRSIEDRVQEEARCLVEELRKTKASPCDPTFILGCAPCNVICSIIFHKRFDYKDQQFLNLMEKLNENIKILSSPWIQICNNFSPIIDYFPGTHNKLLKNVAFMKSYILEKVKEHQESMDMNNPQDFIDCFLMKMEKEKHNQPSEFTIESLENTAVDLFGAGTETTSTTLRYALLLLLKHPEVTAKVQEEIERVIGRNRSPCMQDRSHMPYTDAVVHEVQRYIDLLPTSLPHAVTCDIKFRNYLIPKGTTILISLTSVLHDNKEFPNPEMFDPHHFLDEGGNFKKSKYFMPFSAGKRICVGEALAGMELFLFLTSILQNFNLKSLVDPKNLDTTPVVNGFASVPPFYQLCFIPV
Sequence of Cytochrome P450 2D6 (Homo sapiens) (P10635 whole entry, looked up): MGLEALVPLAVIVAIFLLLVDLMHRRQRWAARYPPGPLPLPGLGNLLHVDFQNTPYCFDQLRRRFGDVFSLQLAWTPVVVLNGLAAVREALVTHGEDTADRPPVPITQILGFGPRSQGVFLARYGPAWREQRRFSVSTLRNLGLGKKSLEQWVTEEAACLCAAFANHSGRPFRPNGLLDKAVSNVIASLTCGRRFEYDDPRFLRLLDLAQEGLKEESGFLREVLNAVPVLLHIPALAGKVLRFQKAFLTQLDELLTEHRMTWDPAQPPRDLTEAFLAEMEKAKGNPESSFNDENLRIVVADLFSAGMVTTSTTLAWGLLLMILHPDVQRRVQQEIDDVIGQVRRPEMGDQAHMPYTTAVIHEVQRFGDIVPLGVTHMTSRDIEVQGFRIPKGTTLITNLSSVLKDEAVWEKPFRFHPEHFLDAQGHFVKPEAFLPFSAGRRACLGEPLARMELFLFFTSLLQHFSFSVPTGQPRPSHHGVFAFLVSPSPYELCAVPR

As to `CN1c2ccccc2C(=O)N2CCc3c([nH]c4ccccc34)C21` (configuration not stated), the Z-AUC in test [1] is 0.807 (inactive); in [1] (setting [12]) it was -0.272; in test [1] (measured here: PEO4 Z-AUC), -0.128.
Take `CC(C)(CO)[C@@H](O)C(=O)NCCC(=O)O`: the compound was called inactive in [2], in test [3], in [7] and in [8]. Also, the max response in test [4] is -1.56% (inactive). For the same compound, in test [5], the Potency result was “inactive”. Also, the Potency in test [6] was 11.2 µM (active). Further, the Z-AUC in test [1] was -0.0324 (inactive); in [1] (setting [12]), 0.0769; in test [1] (measured here: PEO4 Z-AUC), 0.104. Besides, the values for the z-score in [9] (setting [13]), in [9] (setting [14]) and in [9] (setting [15]) were 1.12, 0.429 and -0.0311, respectively.
As to `OC(c1cc(C(F)(F)F)nc2c(C(F)(F)F)cccc12)C1CCCCN1` (configuration not stated), the Z-AUC in [1] was 0.945 (inactive); in test [1] (setting [12]), 0.285; in [1] (measured here: PEO4 Z-AUC), 0.429.
Consider `N#CC(c1ccnc(NCCc2cccnc2)n1)c1nc2ccccc2s1` (configuration not stated), for which the Z-AUC in test [1] was 1.07 (inactive); in [1] (setting [12]), 0.451; in test [1] (measured here: PEO4 Z-AUC) it was 0.404.
On the same counts, the results for `C[C@@H](N)c1ccc(C(=O)Nc2ccnc3[nH]ccc23)cc1` are 0.345 (inactive), 0.635 and 0.729.
Consider `CC1(C)CC(=O)c2c(C(F)(F)F)nn(-c3ccc(C(N)=O)c(NC4CCC(O)CC4)c3)c2C1` (configuration not stated), for which, in test [1], the Potency was 0.219 µM (active). The values for the Z-AUC in [1] (setting [12]) and in test [1] (measured here: PEO4 Z-AUC) were -1.53 and -1.31, respectively.
Regarding `CC(C)CNc1ccnc(NCc2csc(-c3ccccc3)n2)n1`, the Z-AUC in test [1] was -1 (inactive); in [1] (setting [12]) it was -0.906; in [1] (measured here: PEO4 Z-AUC) it was -0.83.
Turning to `COc1ccc(CCN(C)CCCOc2ccc(S(=O)(=O)c3[nH]c4ccccc4c3C(C)C)cc2)cc1OC`, the Z-AUC in test [1] is -0.498 (inactive); in test [1] (setting [12]), 0.248; in test [1] (measured here: PEO4 Z-AUC), 0.439.
As for `Cc1ccc2c(c1)C(=O)[C@]1(O)CCN(c3ccccc3)C1=N2`, the Z-AUC in [1] is 1.54 (inactive); in test [1] (setting [12]), 1.18; in test [1] (measured here: PEO4 Z-AUC) it was 1.07.
On the same counts, the results for `O=C1CN2Cc3c(ccc(Cl)c3Cl)N=C2N1` are -0.36 (inactive), 0.71 and 0.69.
Consider `NC(=O)c1noc([C@H](CCCC2CCCCC2)CC(=O)NO)n1`, for which the Z-AUC in [1] is 1.33 (inactive); in test [1] (setting [12]) it was 0.607; in test [1] (measured here: PEO4 Z-AUC) it was 0.522.
On the same counts, the results for `O=c1[nH]nc(OCCCc2ccc(Cl)cc2)c(NCc2cccnc2)c1Br` are -1.27 (inactive), -1.54 and -1.42.
Consider `Cc1cc2nc3c(=O)[nH]c(=O)nc-3n(CC(O)C(O)C(O)CO)c2cc1C` (configuration not stated), for which the Potency entry (in test [10]; in [6]; with 3D7; in the test on AA1029; in the test on AS120; with ATS189) was “inactive” throughout. The Potency result with ATS95 and with C2A was “inactive” throughout. In addition, the outcome in [3], in test [7] and in [8] was inactive. The max response in [4] was 1.01% (inactive). Moreover, the Potency in test [5] is 28.2 µM (active). Further, the Z-AUC in [1] was -0.035 (inactive); in [1] (setting [12]), 0.9; in [1] (measured here: PEO4 Z-AUC), 1. The z-score came to 1.42 in test [9] (setting [13]), 0.421 in [9] (setting [14]) and 0.538 in test [9] (setting [15]). The activity, negative = inhibition was -17.3% (inactive) in test [11] (parasite line A) and -10.6% (inactive) in [11] (parasite line B).
